Legend:
Test in all cases: log2 ratio of Biotin-Ahx-Ub-VS probe labelling (fragment/DMSO); higher = less target engagement (more negative = stronger competition), active = hit call of the paper (q ≤ 0.05, log2 ratio ≤ -1)
Conditions in all cases: compound concentration: 200 uM; treatment time: 3 h
USP19 = molecular target: T1, USP19 (UniProt O94966)
T1 sequence (whole entry): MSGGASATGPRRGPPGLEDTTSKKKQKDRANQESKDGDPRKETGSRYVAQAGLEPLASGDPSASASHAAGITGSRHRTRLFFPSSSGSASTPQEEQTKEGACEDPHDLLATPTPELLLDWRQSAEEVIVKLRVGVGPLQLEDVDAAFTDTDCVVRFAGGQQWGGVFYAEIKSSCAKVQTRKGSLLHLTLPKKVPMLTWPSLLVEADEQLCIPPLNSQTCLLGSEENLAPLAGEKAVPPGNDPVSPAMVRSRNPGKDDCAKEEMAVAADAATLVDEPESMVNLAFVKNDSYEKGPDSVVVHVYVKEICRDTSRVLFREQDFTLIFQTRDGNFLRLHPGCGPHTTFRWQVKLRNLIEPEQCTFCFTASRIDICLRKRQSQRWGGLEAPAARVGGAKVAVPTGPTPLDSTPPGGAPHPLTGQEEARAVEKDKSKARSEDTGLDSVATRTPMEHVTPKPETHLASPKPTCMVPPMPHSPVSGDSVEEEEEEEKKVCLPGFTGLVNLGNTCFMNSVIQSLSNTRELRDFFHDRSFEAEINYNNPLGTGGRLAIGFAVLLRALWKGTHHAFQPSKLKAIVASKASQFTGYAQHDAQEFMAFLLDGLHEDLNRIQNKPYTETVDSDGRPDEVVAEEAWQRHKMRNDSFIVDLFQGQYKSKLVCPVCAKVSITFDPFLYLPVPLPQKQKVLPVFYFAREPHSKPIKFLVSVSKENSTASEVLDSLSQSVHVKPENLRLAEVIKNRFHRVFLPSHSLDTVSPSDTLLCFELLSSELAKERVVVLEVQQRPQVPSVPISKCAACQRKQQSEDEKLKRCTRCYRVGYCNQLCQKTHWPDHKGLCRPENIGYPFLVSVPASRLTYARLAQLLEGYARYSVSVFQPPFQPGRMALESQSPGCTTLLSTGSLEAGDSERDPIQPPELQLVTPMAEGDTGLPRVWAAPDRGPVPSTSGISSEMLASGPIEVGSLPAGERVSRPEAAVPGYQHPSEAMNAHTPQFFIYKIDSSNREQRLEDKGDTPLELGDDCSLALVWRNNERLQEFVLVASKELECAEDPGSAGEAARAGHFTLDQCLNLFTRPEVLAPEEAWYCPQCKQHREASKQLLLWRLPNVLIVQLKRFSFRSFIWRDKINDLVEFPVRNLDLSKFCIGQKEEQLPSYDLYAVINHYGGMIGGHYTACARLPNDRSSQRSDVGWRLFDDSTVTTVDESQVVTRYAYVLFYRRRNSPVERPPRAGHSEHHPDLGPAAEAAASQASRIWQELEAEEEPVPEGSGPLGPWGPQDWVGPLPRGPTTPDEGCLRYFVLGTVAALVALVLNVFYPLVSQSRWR
In short: (§1)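 Labelled DUBs from HEK293T lysate were NeutrAvidin-enriched, digested with LysC and trypsin, and run by diaPASEF LC-MS/MS. Before that, each 495 µg sample in Tris/CHAPS/IGEPAL buffer with protease inhibitors was treated in triplicate with fragment at 200 µM or vehicle for 3 h, then with Biotin-Ahx-Ub-VS at 0.5 µM final for 1 h. Values are average log2 ratios of fragment over vehicle by unpaired t-test, based on global-median-normalised Spectronaut label-free quantities from proteins with ≥2 unique peptides.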

USP22 = molecular target: T2, USP22 (UniProt Q9UPT9)
T2 sequence (whole entry): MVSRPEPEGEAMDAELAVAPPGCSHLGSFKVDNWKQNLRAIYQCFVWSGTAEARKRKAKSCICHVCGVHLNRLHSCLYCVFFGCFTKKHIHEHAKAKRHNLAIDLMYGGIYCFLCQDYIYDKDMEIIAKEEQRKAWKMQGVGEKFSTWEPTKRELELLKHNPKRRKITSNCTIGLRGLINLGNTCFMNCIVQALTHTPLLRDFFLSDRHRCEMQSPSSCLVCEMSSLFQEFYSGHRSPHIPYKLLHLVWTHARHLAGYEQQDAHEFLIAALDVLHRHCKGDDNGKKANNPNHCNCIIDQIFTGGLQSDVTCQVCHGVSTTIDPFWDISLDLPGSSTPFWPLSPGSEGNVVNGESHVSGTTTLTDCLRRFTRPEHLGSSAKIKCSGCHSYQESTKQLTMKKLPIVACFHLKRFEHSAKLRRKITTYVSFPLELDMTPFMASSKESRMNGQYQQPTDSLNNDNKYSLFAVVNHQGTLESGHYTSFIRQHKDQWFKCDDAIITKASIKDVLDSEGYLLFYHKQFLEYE
In short: as §1

USP24 = USP24 (UniProt Q9UPU5)
In short: as §1

USP25 = molecular target: T3, USP25 (UniProt Q9UHP3)
T3 sequence (whole entry): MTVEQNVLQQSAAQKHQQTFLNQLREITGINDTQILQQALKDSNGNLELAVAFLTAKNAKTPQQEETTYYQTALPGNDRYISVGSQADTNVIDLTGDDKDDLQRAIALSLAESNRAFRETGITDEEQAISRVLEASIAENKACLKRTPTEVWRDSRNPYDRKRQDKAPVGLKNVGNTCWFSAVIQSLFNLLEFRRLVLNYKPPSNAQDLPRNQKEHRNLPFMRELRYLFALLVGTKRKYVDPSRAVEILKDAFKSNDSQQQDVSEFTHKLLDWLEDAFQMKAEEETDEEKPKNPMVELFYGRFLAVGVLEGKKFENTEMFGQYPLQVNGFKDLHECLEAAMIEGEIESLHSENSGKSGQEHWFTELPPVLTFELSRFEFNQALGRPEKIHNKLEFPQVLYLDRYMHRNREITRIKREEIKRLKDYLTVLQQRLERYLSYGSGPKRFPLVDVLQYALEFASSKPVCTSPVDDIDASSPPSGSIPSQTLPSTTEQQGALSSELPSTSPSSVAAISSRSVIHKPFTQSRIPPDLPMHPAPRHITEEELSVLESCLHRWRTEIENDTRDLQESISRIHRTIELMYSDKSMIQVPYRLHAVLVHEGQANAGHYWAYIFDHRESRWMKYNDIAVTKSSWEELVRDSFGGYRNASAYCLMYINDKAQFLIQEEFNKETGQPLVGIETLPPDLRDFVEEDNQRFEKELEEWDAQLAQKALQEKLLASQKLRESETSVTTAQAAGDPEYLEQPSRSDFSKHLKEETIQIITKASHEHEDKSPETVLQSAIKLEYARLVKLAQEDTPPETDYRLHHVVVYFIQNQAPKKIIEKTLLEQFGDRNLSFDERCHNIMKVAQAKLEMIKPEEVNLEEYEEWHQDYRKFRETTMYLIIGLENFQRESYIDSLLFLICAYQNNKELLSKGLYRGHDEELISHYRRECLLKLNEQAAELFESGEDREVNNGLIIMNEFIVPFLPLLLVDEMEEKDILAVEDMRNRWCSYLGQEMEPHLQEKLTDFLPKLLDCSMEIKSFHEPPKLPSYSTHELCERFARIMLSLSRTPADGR
In short: as §1

USP28 = molecular target: T4, USP28 (UniProt Q96RU2)
T4 sequence (whole entry): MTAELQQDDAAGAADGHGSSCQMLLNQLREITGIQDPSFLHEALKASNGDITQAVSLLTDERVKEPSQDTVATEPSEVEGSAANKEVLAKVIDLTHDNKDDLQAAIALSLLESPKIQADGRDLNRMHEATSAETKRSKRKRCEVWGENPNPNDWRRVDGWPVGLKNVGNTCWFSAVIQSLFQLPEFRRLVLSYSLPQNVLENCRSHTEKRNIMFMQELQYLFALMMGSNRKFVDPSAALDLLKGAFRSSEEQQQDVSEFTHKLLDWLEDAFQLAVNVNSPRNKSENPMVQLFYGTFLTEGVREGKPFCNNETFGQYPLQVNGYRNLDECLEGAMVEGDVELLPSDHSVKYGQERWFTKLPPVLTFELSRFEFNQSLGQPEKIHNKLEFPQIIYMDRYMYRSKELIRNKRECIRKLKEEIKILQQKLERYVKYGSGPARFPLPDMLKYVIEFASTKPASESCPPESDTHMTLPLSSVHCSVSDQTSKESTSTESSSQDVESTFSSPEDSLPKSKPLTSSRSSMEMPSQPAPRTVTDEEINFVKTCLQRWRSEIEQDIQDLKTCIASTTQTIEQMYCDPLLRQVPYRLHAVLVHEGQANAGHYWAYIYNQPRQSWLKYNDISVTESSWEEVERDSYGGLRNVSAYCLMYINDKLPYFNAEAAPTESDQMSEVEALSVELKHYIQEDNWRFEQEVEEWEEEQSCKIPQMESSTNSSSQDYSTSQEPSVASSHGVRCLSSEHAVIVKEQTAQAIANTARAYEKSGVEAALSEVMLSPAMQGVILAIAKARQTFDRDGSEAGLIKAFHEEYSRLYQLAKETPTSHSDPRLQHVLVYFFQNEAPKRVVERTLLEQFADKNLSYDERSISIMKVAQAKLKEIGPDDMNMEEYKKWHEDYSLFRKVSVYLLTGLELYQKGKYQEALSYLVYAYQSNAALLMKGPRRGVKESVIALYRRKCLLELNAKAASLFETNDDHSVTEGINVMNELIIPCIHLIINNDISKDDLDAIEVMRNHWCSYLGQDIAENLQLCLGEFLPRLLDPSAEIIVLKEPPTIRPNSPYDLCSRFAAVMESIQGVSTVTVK
In short: as §1

Measured: log2 ratio of Biotin-Ahx-Ub-VS probe labelling

USP24, sequence (Q9UPU5 whole entry): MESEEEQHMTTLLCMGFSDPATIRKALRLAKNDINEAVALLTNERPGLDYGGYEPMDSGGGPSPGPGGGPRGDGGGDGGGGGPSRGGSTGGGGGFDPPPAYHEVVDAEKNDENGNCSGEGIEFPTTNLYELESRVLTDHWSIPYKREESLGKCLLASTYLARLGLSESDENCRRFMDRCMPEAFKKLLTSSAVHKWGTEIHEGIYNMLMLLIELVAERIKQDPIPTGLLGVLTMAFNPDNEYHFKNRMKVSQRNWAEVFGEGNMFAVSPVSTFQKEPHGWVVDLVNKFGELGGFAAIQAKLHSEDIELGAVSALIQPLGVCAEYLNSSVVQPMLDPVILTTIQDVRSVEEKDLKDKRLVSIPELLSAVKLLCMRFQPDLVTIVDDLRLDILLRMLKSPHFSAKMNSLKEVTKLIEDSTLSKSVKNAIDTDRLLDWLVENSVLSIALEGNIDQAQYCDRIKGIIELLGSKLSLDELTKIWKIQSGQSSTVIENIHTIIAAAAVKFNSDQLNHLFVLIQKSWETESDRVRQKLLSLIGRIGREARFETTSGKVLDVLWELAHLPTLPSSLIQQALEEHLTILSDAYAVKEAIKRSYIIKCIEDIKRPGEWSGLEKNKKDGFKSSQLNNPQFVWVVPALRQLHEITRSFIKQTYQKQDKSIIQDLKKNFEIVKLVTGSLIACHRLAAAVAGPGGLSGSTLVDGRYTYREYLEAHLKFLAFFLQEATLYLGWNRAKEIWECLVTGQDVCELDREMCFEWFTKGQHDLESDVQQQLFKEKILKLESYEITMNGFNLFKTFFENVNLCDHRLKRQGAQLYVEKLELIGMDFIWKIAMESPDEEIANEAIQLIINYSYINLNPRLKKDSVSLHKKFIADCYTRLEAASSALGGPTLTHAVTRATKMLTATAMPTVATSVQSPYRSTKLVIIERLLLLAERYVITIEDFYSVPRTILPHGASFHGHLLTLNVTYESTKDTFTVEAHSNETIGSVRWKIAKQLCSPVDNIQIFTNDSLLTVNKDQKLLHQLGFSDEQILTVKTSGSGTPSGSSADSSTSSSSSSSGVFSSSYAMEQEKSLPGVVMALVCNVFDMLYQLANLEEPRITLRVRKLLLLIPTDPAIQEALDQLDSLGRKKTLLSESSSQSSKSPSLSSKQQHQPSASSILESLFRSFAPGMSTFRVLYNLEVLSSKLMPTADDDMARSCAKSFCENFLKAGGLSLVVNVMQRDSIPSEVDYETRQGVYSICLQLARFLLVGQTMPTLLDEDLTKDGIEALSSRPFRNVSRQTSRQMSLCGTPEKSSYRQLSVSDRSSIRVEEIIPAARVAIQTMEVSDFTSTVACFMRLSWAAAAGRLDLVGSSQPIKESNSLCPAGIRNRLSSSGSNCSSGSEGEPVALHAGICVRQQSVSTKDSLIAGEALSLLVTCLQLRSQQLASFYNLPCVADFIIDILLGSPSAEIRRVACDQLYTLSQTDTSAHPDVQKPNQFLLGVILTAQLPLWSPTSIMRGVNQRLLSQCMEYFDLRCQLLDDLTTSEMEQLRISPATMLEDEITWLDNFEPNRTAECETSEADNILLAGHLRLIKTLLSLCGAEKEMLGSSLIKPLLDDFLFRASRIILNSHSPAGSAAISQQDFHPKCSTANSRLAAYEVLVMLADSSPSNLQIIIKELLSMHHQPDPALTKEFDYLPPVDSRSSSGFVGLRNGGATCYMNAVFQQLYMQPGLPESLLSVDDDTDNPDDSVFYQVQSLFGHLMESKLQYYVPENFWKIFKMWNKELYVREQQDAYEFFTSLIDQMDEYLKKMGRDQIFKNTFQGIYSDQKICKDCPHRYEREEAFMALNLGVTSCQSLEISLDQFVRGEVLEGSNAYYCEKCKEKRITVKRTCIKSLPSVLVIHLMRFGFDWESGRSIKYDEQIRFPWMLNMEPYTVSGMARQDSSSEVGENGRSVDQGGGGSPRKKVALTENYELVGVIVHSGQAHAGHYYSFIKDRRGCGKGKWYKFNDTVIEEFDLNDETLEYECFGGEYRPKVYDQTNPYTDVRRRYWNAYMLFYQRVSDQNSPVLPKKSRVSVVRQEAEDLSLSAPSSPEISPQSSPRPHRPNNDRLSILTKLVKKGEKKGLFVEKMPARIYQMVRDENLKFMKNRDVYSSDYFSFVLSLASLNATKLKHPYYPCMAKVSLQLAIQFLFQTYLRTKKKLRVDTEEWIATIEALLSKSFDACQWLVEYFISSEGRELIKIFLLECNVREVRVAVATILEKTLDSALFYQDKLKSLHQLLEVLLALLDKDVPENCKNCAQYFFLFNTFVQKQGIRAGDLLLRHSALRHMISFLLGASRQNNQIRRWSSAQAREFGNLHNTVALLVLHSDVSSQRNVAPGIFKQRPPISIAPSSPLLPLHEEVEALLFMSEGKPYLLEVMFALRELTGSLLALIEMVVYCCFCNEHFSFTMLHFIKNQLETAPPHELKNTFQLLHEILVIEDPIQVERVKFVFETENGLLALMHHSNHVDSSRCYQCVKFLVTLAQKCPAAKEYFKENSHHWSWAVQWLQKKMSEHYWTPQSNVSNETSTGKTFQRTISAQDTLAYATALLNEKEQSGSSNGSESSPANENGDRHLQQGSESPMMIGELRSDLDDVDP

Cc1cc(C(=O)NC2CCN(C(=O)CCl)CC2)no1
inactive: USP19 -0.0463 | USP22 -0.208 | USP24 -0.225 | USP25 -0.417 | USP28 -0.353

From the supplement of paper PMC11732987, “Enantioselective OTUD7B fragment discovery through chemoproteomics screening and high-throughput optimisation” (Communications Chemistry, 2025)
